Reference: PubChem BioAssay AID1892 (NMMLSC, 2009)
In all, about 5,900 compounds went through this assay and about 140 (2.4%) were called active. Cut-off read from the data, not from the text of the source: active = binding response below about 16% or above about 210%; inactive = in between. The entries come from a sample that favours actives as a whole.

The compounds below were run against Mitogen-activated protein kinase kinase kinase 2 (Homo sapiens) (UniProt Q9Y2U5) (assay: modulators of MEK5 binding to wildtype MEKK2, confirmation, biochemical, single concentration, multiplex bead flow cytometry (AID 1892)). Settings: Alexa488-MEK5 binding to MEKK2 WT, at 10 µM, actives lie on both sides.

Binding response (% of control), inactive:
N=c1c2c(-c3ccccc3)c(-c3ccccc3)n(Cc3ccccc3)c2ncn1CCCO 134%
CN(C)CCCNC(=O)/C=C/c1ccc(OCc2c(F)cccc2Cl)cc1 150%
COc1cc2c(cc1OC)CN(C(=O)c1ccc(S(=O)(=O)N3CCCCCC3)cc1)CC2 97%
O=C(/C=C/Nc1ccccc1)c1cnc(-c2ccccc2)s1 107%
O=C(O)/C(=C/c1cccnc1)NC(=O)c1ccccc1 103%
O=c1c(/C=N/O)coc2ccc(Cl)cc12 100%
COc1cccc(C2CC(c3ccccc3)=NN2S(=O)(=O)c2ccccc2)c1OC (stereo not given) 98%
Cc1ccc(Nc2nc(CSc3nnc(-c4ccncc4)n3-c3ccccc3C)cs2)cc1 101%
O=C(NCCCN1CCN(c2ccc(F)cc2)CC1)Nc1ccc([N+](=O)[O-])cc1 129%
O=C(NCCN1CCOCC1)[C@H](Cc1ccccc1)N1C(=O)c2ccccc2C1=O 103%
COc1ccc(C2CC(=O)Nc3cc(C)c(C)cc32)c(OC)c1OC (stereo not given) 101%
COc1ccccc1CC(=O)Nc1ccc([N+](=O)[O-])cc1OC 100%
CCn1c(NC(=O)c2ccccc2)c(-c2cccs2)c(=O)c2ccccc21 102%
CC(C)CC(=O)NC(=S)Nc1cc(C(=O)O)ccc1Cl 102%
CN(c1ccccc1)c1ccc(/C=c2\s/c(=C(/C#N)C(=O)C(C)(C)C)n(Cc3ccco3)c2=O)cc1 73%
COc1ccc(N2CCN(Cc3nnc(-c4ccccc4)o3)CC2)cc1 94%
COc1cccc(/C(C)=N/Nc2ncc(Cl)cc2Cl)c1 100%
c1ccc2c(c1)C(=NC1CCCCC1)NC2=NC1CCCCC1 125%
COc1ccc(C2CC(c3cccs3)=NN2c2nc(C)c(C(C)=O)s2)cc1OC (stereo not given) 82%
c1ccc(Nc2nc(N3CCOCC3)c3ccccc3n2)cc1 124%
CCOC(=O)c1c(-c2ccccc2)csc1NC(=S)NC(=O)c1ccccc1 102%
C=CCN(CC=C)S(=O)(=O)c1ccc(C(=O)Nc2sc3c(c2C(N)=O)CCCCC3)cc1 99%
O=C(CN1CCN(C(=O)c2ccco2)CC1)Nc1ccc(Cl)c(C(F)(F)F)c1 112%
CN(CC(=O)Nc1cccc(F)c1)CC(=O)Nc1cccc([N+](=O)[O-])c1 99%
COc1cc(CC(=O)N/N=C/c2ccccc2)c([N+](=O)[O-])cc1OC 99%
